Measured values: PubChem BioAssay AID463173 (ICCB-Longwood Screening Facility, Harvard Medical School, 2010)
The campaign covered roughly 52,000 compounds. About 4,300 (8.3%) were called active. Rule as the data show it: active = survival mostly below about 52% (no sharp cut-off); inactive = mostly above about 56%. The list comes from a sample in which actives are over-represented; it also holds similar structures and randomly drawn compounds.

test system: DeltatarO mutant; assay: growth inhibition of S. aureus wild type versus tarO mutant, primary screen, teichoic acid synthesis inhibitors, RN4220, OD600 (AID 463173); settings: OD600, 18 h, hits give low values, screened at 18.75 µg/mL (by protocol)

Row | Structure (SMILES) | survival
1 | O=C(Nc1nnc(S(=O)(=O)N2CCCc3ccccc32)s1)c1cccc(F)c1 | 7% (active)
2 | COc1c(C)cc(S(=O)(=O)NCCc2c(C)[nH]c3ccccc23)c(C)c1C | 59% (active)
3 | O=C(COc1ccccc1)Nc1ccc(C(=O)OCc2cc(=O)n3nc(C4CC4)sc3n2)cc1 | 76% (inactive)
4 | Cc1cc(NC(=O)CSc2nc3c([nH]c4ccccc43)c(=O)n2-c2ccccc2F)no1 | 88% (inactive)
5 | CC(C)c1ccc(NS(=O)(=O)c2ccc3[nH]cc(C(=O)N4CCCC4)c(=O)c3c2)cc1 | 76% (inactive)
6 | CC(C)(C)C1CCc2c(sc(NC(=O)Cn3nnc(-c4ccccc4F)n3)c2C#N)C1 (stereo not drawn) | 66% (inactive)
7 | O=C(Nc1cccc(OC(=O)c2ccco2)c1)c1ccccc1 | 58% (inactive)
8 | CCOC(=O)c1ccc(NC(=O)Nc2cc3c(cc2N2CCCCC2)n(CC)c(=O)n3CC)cc1 | 57% (active)
9 | COc1cccc(Cn2c(=O)cc(C)c3c(C)nn(C)c32)c1 | 89% (inactive)
10 | COc1ccc(C(=O)Nc2ccc(N3CCOCC3)c(C(F)(F)F)c2)cc1OC | 91% (inactive)
11 | CCOCCCn1c(SCC(=O)NCc2ccccc2)nc2c(sc3ccccc32)c1=O | -5% (active)
12 | CCc1ccc(CNC(=O)c2cc(-c3ccc(Cl)s3)nc3ccccc23)cc1 | 83% (inactive)
13 | COc1ccc(OC)c(NC(=O)COCc2cc(-c3ccc(F)cc3)on2)c1 | 93% (inactive)
14 | N#Cc1c(NC(=O)C(F)(F)F)oc(-c2ccccc2)c1-c1ccccc1 | 12% (active)
15 | COc1cccc(C(=O)N2CCCCC2CCN2CCCCC2)c1 (stereo not drawn) | 83% (inactive)
16 | O=C(Nc1ccc2oc(-c3ccccc3F)nc2c1)c1ccccc1Cl | 49% (active)
17 | COC(=O)c1c(NC(=O)c2ccc(C(C)(C)C)cc2)sc2c1CCC(C)C2 (stereo not drawn) | 85% (inactive)
18 | CC1(C)Cc2ccccc2C(=NCCC(=O)O)N1 | 79% (inactive)
19 | CCOC(=O)c1c(NC(=O)CSc2cn(CCNC(=O)c3c(F)cccc3F)c3ccccc23)sc2c1CCC2 | 93% (inactive)
20 | CCOC(=O)C1=C(c2ccccc2)OC(N)=C(C#N)C1c1ccncc1 (stereo not drawn) | 87% (inactive)

Row | Structure (SMILES) | survival
21 | O=C(NCCc1ccncc1)Nc1c[nH]c2ccccc2c1=O | 89% (inactive)
22 | Cc1ccc2oc(-c3cc(NC(=O)c4oc5ccccc5c4C)ccc3Cl)nc2c1 | 62% (inactive)
23 | NC(=O)c1cc(S(=O)(=O)NCC2CCC(C(=O)Nc3ccc(Cl)cc3)CC2)cs1 (stereo not drawn) | 66% (inactive)
24 | COCCc1nn2c(=O)cc(COC(=O)COc3ccccc3C)nc2s1 | 73% (inactive)
25 | COc1ccc(CNCCC(c2ccc(C)cc2)c2ccco2)cc1 (stereo not drawn) | 64% (inactive)
26 | COc1ccc(CNC(=O)c2cnc(N3CCOCC3)c3ccccc23)cc1 | 70% (inactive)
27 | CCOc1ccc(CCNC(=O)c2cnc3sc(N4CCC(C)CC4)nn3c2=O)cc1 | 84% (inactive)
28 | CCOC(=O)Cn1c(=N)n(CCOc2ccc(OC)cc2)c2ccccc21 | 43% (active)
29 | c1ccc(N2CCN(c3ccccc3)C2c2cccs2)cc1 | 67% (inactive)
30 | CCCCS(=O)(=O)c1oc(-c2cccs2)nc1S(=O)(=O)c1ccccc1 | -5% (active)
31 | Cc1cccc(Nc2nnc(-c3ccc(C)c(S(=O)(=O)NCC4CCCO4)c3)c3ccccc23)c1 (stereo not drawn) | 82% (inactive)
32 | CCn1c2ccccc2c2cc(CN3CCN(Cc4ccc(Cl)cc4)CC3)ccc21 | -1% (active)
33 | CCN(CC)CCNC(=O)C(=O)NCC(c1cccnc1)N1CCN(c2ccccc2)CC1 (stereo not drawn) | 100% (inactive)
34 | COc1cc(C(=O)N2CCN(CCc3ccncc3)CC2)cc(OC)c1OC | 89% (inactive)
35 | Cc1ccc(CNC(=O)c2cc3sccc3n2Cc2ccc(F)cc2)cc1 | 83% (inactive)
36 | Fc1ccc(C(NCCc2ccc(Cl)cc2)c2nnc(-c3ccccc3)o2)c(Cl)c1 (stereo not drawn) | -2% (active)
37 | COc1ccc(-c2nc3cnccn3c2NCc2ccc3c(c2)OCO3)cc1CN1CCOCC1 | 88% (inactive)
38 | CCOCCc1nn2c(=O)cc(COC(=O)c3cccc(C)c3)nc2s1 | -5% (active)
39 | COc1c(C)cc(S(=O)(=O)Nc2cccc(-c3ccc(N4CCOCC4)nn3)c2)c(C)c1C | 91% (inactive)
40 | CCOC(=O)c1ccc(OCC2c3cc(OC)c(OC)cc3CCN2C(=O)Cc2ccc(F)cc2)cc1 (stereo not drawn) | 68% (inactive)

Row | Structure (SMILES) | survival
41 | Cn1c(SCC(=O)Nc2ccccc2F)nc2c([nH]c3ccccc32)c1=O | 115% (inactive)
42 | CC1(C(=O)C[n+]2cccc(C(N)=O)c2)CCC(=O)O1 (stereo not drawn) | 92% (inactive)
43 | Cc1ccc(C)c(NC(=O)c2ccc3c(c2)CCCN3S(C)(=O)=O)c1 | 81% (inactive)
44 | COc1cc(NC(=O)C(CCS(C)(=O)=O)N2Cc3ccccc3C2=O)cc(OC)c1OC (stereo not drawn) | 55% (inactive)
45 | Clc1ccccc1CNc1ncnc2c1nc1n2CCCC1 | 97% (inactive)
46 | Cc1ccc(-n2c(=O)c3c4c(sc3n(CC(=O)C(C)(C)C)c2=O)CCCCC4)cc1C | 89% (inactive)
47 | COc1ccc(NC(=O)Cn2c(=O)c3cccn3c3ccccc32)cc1 | 49% (inactive)
48 | CC1=C(c2ccc(C(C)C)cc2)S(=O)(=O)N=C1N1CCC(C(=O)NCCc2ccco2)CC1 | 6% (active)
49 | CC(C)N(C(C)C)S(=O)(=O)c1ccccc1 | 100% (inactive)
50 | CCOC(=O)C1CCCN(C(=O)Cn2ncc3c([nH]c4ccc(C)cc43)c2=O)C1 (stereo not drawn) | 81% (inactive)
51 | CC(C)c1ccc(C(=O)Nc2cccc3cccnc23)cc1 | -1% (active)
52 | COc1ccccc1CNC(=O)CCC1N=C2c3ccccc3N=C(SCC(=O)NCCc3ccccc3)N2C1=O (stereo not drawn) | 131% (inactive)
53 | CCCOc1ccc(CNC(=O)C(NS(=O)(=O)c2cccs2)C(C)C)cc1 (stereo not drawn) | 77% (inactive)
54 | COc1ccc(S(=O)(=O)NCCSc2nnnn2-c2ccccc2)cc1OC | 127% (inactive)
55 | COc1ccc(/C=C\c2onc(C)c2S(=O)(=O)N2CCC(C(=O)Nc3ccc(Cl)cc3)CC2)cc1 | 65% (inactive)
56 | COc1ccc(-c2cc(C(F)(F)F)nc(NCCc3ccccc3)n2)cc1OC | 63% (inactive)
57 | COCCCn1c(=O)c2sccc2n2c(CCCC(=O)Nc3ccc(F)c(F)c3)nnc12 | 83% (inactive)
58 | Cc1ccc(CNC(=O)C(C)n2c(=O)cc(-c3ccccc3)c3c(C)nn(C)c32)cc1 (stereo not drawn) | 80% (inactive)
